Test results from PubChem BioAssay AID1024 (Sanford-Burnham Center for Chemical Genomics, 2008).
The campaign covered roughly 96,000 compounds. About 1,400 (1.5%) were called active.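 Rule for the calls: active = activation factor of 2 or more for CYP2C9 at a 5 µM dose; inactive = the rest.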 This excerpt belongs to a sample that is enriched for actives.

These molecules were tested against Cytochrome P450 2C9 (Homo sapiens) (UniProt P11712) (assay: enhancers of cytochrome P450 2C9 turnover – biochemical, luminescence, primary screen (AID 1024;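 note: 0 = sulfaphenazole-blocked wells and 1 = vehicle-only wells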)). Details: recombinant CYP2C9, luciferin-H conversion, at 5 µM, hits give high values, factor 1 = untreated enzyme, 0 = blocked.
Chain of Cytochrome P450 2C9 (Homo sapiens) (P11712 whole entry, looked up): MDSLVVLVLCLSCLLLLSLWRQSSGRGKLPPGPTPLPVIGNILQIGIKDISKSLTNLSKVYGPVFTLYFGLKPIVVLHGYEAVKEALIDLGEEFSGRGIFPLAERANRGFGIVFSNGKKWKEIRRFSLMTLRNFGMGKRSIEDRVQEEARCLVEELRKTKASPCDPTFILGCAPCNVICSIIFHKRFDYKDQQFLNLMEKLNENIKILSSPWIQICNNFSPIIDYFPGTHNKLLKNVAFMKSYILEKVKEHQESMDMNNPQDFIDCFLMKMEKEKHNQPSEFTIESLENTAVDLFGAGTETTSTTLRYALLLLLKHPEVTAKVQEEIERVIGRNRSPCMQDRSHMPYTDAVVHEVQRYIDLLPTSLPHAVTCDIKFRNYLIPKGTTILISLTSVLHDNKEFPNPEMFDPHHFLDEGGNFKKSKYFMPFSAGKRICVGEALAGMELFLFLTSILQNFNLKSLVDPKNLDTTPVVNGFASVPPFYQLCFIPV
`O=C(Nc1nnc(C2CC2)s1)c1ccccn1` was tested, and the activation factor was 1.3 (inactive).
For `COc1ccccc1CNC(=O)C1CCCN(S(=O)(=O)c2cccc3cccnc23)C1` (stereo unspecified), the activation factor was 2.9 (active).
`COc1cccc(/C=N\Nc2nncc(-c3ccccc3)n2)c1` was tested, and the activation factor was 0.9 (inactive).
In the case of `O=C(Nc1nccs1)C1CCCN1S(=O)(=O)c1cccc2cccnc12` (stereo unspecified), the activation factor is reported as 0.5 (inactive).
In the case of `c1ccc(COc2ccccc2CNCc2cccnc2)cc1`, the activation factor is reported as 1.1 (inactive).
`Cc1ccsc1/C=C1\SC(N2CCOCC2)=NC1=O` was tested, and the activation factor was 1.2 (inactive).
In the case of `CCCCOCCCNC(=O)c1ccccc1OCC`, the activation factor is reported as 2.9 (active).
With `CCOC(=O)c1sc(C)c2c1NC(C)(c1cccc3ccccc13)NC2=O` (stereo unspecified) the activation factor was 0 (inactive).
In the case of `COC(=O)/C=C/C(=O)NCc1ccco1`, the activation factor is reported as 1 (inactive).
For `Cc1cc(OCCOc2cccc3cccnc23)c(C)cc1Cl`, the activation factor was 2.7 (active).
For `Cc1cccc(-n2cnc(C(=O)Nc3cccnc3)c2)n1`, the activation factor was 0.1 (inactive).
`O=C(Cn1nc(C(F)(F)F)c2c1CCC2)NCc1ccc(F)cc1` was tested, and the activation factor was 3.2 (active).
With `CCc1cc(C(c2ccccc2OC)N2CCOCC2)c(NC(=O)c2ccccc2)s1` (stereo unspecified) the activation factor was 0.1 (inactive).
With `CCOC(=O)N1CCN(C(=O)c2cc3c(ccc4ccccc43)oc2=O)CC1` the activation factor was 0.5 (inactive).
With `COc1ccc(N(CC(=O)N/N=C/c2cccs2)S(=O)(=O)c2ccc(OC)c(OC)c2)cc1` the activation factor was 0.6 (inactive).
In the case of `Cc1c(C#N)c(NC(=O)c2ccccc2)n(Cc2ccccc2)c1C`, the activation factor is reported as 0.4 (inactive).
With `COc1ccc(Cl)cc1C(=O)Nc1ccc(N(C)C(C)=O)cc1` the activation factor was 3.1 (active).
For `CCN(CC)c1ccc(/C=N/Nc2nc(C)cc(=O)[nH]2)cc1`, the activation factor was 1.2 (inactive).
In the case of `O=C1c2ccccc2C(=O)N1CCCc1nc(-c2ccccc2)no1`, the activation factor is reported as 0.8 (inactive).
In the case of `COc1ccc(NCc2nnc(SCc3ccccc3)n2-c2ccc(OC)cc2)cc1`, the activation factor is reported as 0.4 (inactive).
With `CCOc1ccccc1NC(=O)CCc1ccc(C)o1` the activation factor was 2.8 (active).
With `O=C(CSCc1ccccc1)N1CCc2ccccc21` the activation factor was 1.1 (inactive).
In the case of `O=C(Nc1ccccc1C(F)(F)F)c1cc(-c2ccc(O)cc2)on1`, the activation factor is reported as 3.3 (active).
With `O=C(O)C1CCCN(S(=O)(=O)c2cccc3cccnc23)C1` (stereo unspecified) the activation factor was 1.2 (inactive).
`CC(=O)Nc1ccc(S(=O)(=O)N2CCCC2C(=O)O)cc1` (stereo unspecified) was tested, and the activation factor was 1.1 (inactive).
`Cc1cccc(C)c1NC(=O)c1ccc(CN2CCc3ccccc3C2)cc1` was tested, and the activation factor was 1.1 (inactive).
With `CS(=O)(=O)N1CCN(C(=O)c2cc3ccccc3oc2=O)CC1` the activation factor was 1 (inactive).
In the case of `COCc1cc(C)nc2sc3c(=O)n(-c4cccc5ccccc45)nnc3c12`, the activation factor is reported as 0.7 (inactive).
In the case of `O=C(Nc1ccc(Br)cc1)c1cccc(NC(=O)C2C3CC4OC(=O)C2C4C3)c1` (stereo unspecified), the activation factor is reported as 0.3 (inactive).
`O=C1Nc2c(Br)cc(Br)cc2C1(O)N1CCOCC1` (stereo unspecified) was tested, and the activation factor was 3 (active).
In the case of `CCOc1ccc(NC(=O)Nc2ccc(N(C)C(C)=O)cc2)cc1`, the activation factor is reported as 1.1 (inactive).
For `Cc1nn(-c2ccccn2)c2c1C(c1ccncc1)C1=C(CC(C)(C)CC1=O)N2` (stereo unspecified), the activation factor was 0.2 (inactive).
In the case of `O=C(O)C1CC=CCC1C(=O)Nc1ccccc1C(=O)N1CCN(c2ccccc2)CC1` (stereo unspecified), the activation factor is reported as 0.9 (inactive).
In the case of `CNS(=O)(=O)c1cnccc1N1CCN(c2cccc(C)c2)CC1`, the activation factor is reported as 0.4 (inactive).
`Cc1ccn(C(CC(=O)c2ccc(Br)cc2)C(=O)O)n1` (stereo unspecified) was tested, and the activation factor was 2.1 (active).
For `COc1ccc(NC(=O)Nc2ccc3nsnc3c2)cc1`, the activation factor was 0.8 (inactive).
`O=C(Cc1ccc(F)cc1)NC1CCCC1` was tested, and the activation factor was 1.4 (inactive).
With `CC1CC(C)CN(S(=O)(=O)c2cccc(C(=O)N3C(=O)c4cccc(N)c4C3=O)c2)C1` (stereo unspecified) the activation factor was 0.9 (inactive).
In the case of `O=C(/C=C\NCC(=O)c1ccccc1)c1ccccc1`, the activation factor is reported as 0.9 (inactive).
With `CCCC(=O)Nc1nc2ccc(NC(=O)c3cccnc3)cc2s1` the activation factor was 0.7 (inactive).
In the case of `O=c1c2ccccc2nc2n1C(CSCc1cccc(C(F)(F)F)c1)CS2` (stereo unspecified), the activation factor is reported as 0.6 (inactive).
In the case of `O=C(CC1OC(=O)c2ccccc21)NC1CCCCC1` (stereo unspecified), the activation factor is reported as 2 (active).
`O=S(=O)(NCC1CCCO1)c1ccc2ccccc2c1` (stereo unspecified) was tested, and the activation factor was 3 (active).
For `CCN1CCN(C(=O)/C=C\C(=O)O)CC1`, the activation factor was 1 (inactive).
In the case of `CC(C)C(C)NC(=O)COc1ncnc2ccccc12` (stereo unspecified), the activation factor is reported as 0.9 (inactive).
`Cc1ccc2nc(/C(C#N)=C\c3ccc(OC(=O)c4cccs4)cc3)[nH]c2c1` was tested, and the activation factor was 0.2 (inactive).
For `CCOc1ccc(S(=O)(=O)NCC2CCCO2)cc1` (stereo unspecified), the activation factor was 0.9 (inactive).
`O=C(C(NS(=O)(=O)c1cccc2nsnc12)c1ccccc1)N1CCN(c2ccccc2)CC1` (stereo unspecified) was tested, and the activation factor was 0 (inactive).
`CC(CC(=O)Nc1cc(C(F)(F)F)ccc1Cl)c1ccccc1` (stereo unspecified) was tested, and the activation factor was 2.4 (active).
With `Cc1ccc(N2CCN(C3=NC(=O)/C(=C\c4cccs4)S3)CC2)cc1` the activation factor was 2.3 (active).
In the case of `Cc1cccc(C)c1NC(=O)CCS(=O)(=O)c1cccc2nsnc12`, the activation factor is reported as 1 (inactive).
`O=C(CN1CCOCC1)Nc1ccc(NC(=O)CN2CCOCC2)c(Cl)c1` was tested, and the activation factor was 1 (inactive).
In the case of `CN=C1S/C(=C\c2ccc(Sc3ccc(Cl)cc3)o2)C(=O)N1C`, the activation factor is reported as 0.7 (inactive).
With `C=CCc1cccc2cc(C(=O)N3CCN(C(=O)OCC)CC3)c(=O)oc12` the activation factor was 2.1 (active).
For `COc1ccc(C)cc1N(C)C(=O)c1coc(=O)c2ccccc12`, the activation factor was 0.7 (inactive).
With `Cc1nn(Cc2ccc(Cl)c(Cl)c2)c(C)c1NC(=O)c1cc(C2CC2)on1` the activation factor was 0 (inactive).
With `COc1ccc(Cl)cc1C(=O)NCc1cn(C)nc1C` the activation factor was 1 (inactive).
For `COC(=O)c1ccccc1NC(=O)Cn1nc(C(F)(F)F)c2c1CCC2`, the activation factor was 0.8 (inactive).
In the case of `C=CCn1c(COc2ccccc2F)nnc1SCC(=O)N1CC(=O)Nc2ccccc21`, the activation factor is reported as 0.9 (inactive).
In the case of `O=C1c2cccnc2C(=O)N1Cc1cccs1`, the activation factor is reported as 0.9 (inactive).
With `CCOC(=O)N1CCN(CC(=O)c2c(C)[nH]c3ccccc23)CC1` the activation factor was 1.6 (inactive).
`O=C(NCc1ccccc1Cl)c1csc2c1CCCCC2` was tested, and the activation factor was 2.5 (active).
In the case of `C=CCn1c(COc2ccccc2)nnc1SCC(=O)NCC(=O)OCC`, the activation factor is reported as 1.1 (inactive).
`Cc1cc(C)c2c3c(sc2n1)C(c1ccccc1)C(C#N)=C(N)O3` (stereo unspecified) was tested, and the activation factor was 0.9 (inactive).
In the case of `CSc1nc(-c2ccco2)nn1C(=O)CCc1ccccc1`, the activation factor is reported as 1.1 (inactive).
In the case of `COc1ccc(NC(=O)C2CCCN(S(=O)(=O)c3cccc4cccnc34)C2)cc1OC` (stereo unspecified), the activation factor is reported as 1.2 (inactive).
In the case of `COc1ccccc1-c1nnc(SCC(=O)Nc2ccccc2)o1`, the activation factor is reported as 1.6 (inactive).
In the case of `Cc1ccc(OC(=O)c2ccccc2C(=O)OCC(F)(F)C(F)F)cc1`, the activation factor is reported as 0.2 (inactive).
For `CCOc1ccc(NC(=O)C2CC(=O)N=C(N)S2)cc1` (stereo unspecified), the activation factor was 1 (inactive).
In the case of `CN1OC(COC(=O)c2ccc(Cl)cc2)CC1c1ccccc1` (stereo unspecified), the activation factor is reported as 0.6 (inactive).
With `Cc1ccc2c(c1)-c1c(ssc1=S)C(C)(C)N2C(=O)CN1C(=O)c2ccccc2C1=O` the activation factor was 0.2 (inactive).
`CNC(=O)c1csc(-c2ccccc2)n1` was tested, and the activation factor was 0.9 (inactive).
For `O=C(CNC(=O)OCc1ccccc1)Oc1cc2oc(=O)cc(-c3ccccc3)c2cc1Cl`, the activation factor was 0.2 (inactive).
`CCOc1cc(N2CCOCC2)c(OCC)cc1NC(=O)COc1cccc2cccnc12` was tested, and the activation factor was 1 (inactive).
For `O=C(CSc1nc(C2CC2)nc2ccccc12)Nc1ccc2c(c1)OCCO2`, the activation factor was 0.6 (inactive).
`COc1ccc(S(=O)(=O)N2CCCC(C(=O)N3CCN(C)CC3)C2)cc1C` (stereo unspecified) was tested, and the activation factor was 1.2 (inactive).
For `Cc1cc([N+](=O)[O-])ccc1NCc1cccc([N+](=O)[O-])c1`, the activation factor was 1 (inactive).
`COc1cccc(C(=O)NNC(=O)c2ccccc2Br)c1` was tested, and the activation factor was 2.8 (active).
In the case of `Cc1cc(C)nc(NC(=O)C(C)N2C(=O)c3ccccc3C2=O)n1` (stereo unspecified), the activation factor is reported as 1.2 (inactive).
`C=CCOC(=O)C1=C(C)NC(C)=C(C(=O)OCC=C)C1c1cccs1` was tested, and the activation factor was 0 (inactive).
In the case of `COc1ccc(S(=O)(=O)N2CCCC2)c(C)c1C`, the activation factor is reported as 2.5 (active).
For `COc1ccc(/C=C2\CCCC3C2=NN(C(=O)c2scnc2C)C3c2ccc(OC)cc2)cc1` (stereo unspecified), the activation factor was 0.2 (inactive).
In the case of `COc1ccccc1C(=O)C(O)c1ccccc1OC` (stereo unspecified), the activation factor is reported as 1 (inactive).
In the case of `COc1ccc(NC(=O)C2CCCN(S(=O)(=O)c3cccc4cccnc34)C2)cc1` (stereo unspecified), the activation factor is reported as 1.5 (inactive).
With `COc1ccc(-c2nc(-c3ccccc3)no2)c(OC)c1` the activation factor was 1.1 (inactive).
In the case of `O=C(NNC(=O)c1cccnc1)Nc1ccccc1`, the activation factor is reported as 1.1 (inactive).
For `C=CCn1c(COc2cccc3cccnc23)nnc1SCC(=O)OC`, the activation factor was 4.1 (active).
With `O=C(CN1CCOCC1)Nc1cc(Cl)ccc1Cl` the activation factor was 2.4 (active).
In the case of `COC(=O)c1c(C)c(C)nc(N)c1C#N`, the activation factor is reported as 1.1 (inactive).
In the case of `CC(C)CC(=O)Nc1cc(C(F)(F)F)ccc1N1CCOCC1`, the activation factor is reported as 0.9 (inactive).
With `CCOc1ccccc1Nc1nnc(SCC(=O)Nc2cc(C)on2)s1` the activation factor was 0.9 (inactive).
With `CCC(=O)Nc1ccc(S(=O)(=O)NCC2CCCO2)cc1` (stereo unspecified) the activation factor was 1 (inactive).
With `Cc1ccc(-c2nn(-c3ccccc3)cc2/C=N/NC(=O)c2ccc3c(c2)OCO3)cc1` the activation factor was 0.2 (inactive).
For `CCOc1ccc(S(=O)(=O)N2CCCCCC2)c2ccccc12`, the activation factor was 1.5 (inactive).
`Cc1cccc(N(CC(=O)Nc2ccc(-c3nc4ccc(C)cc4s3)cc2)S(C)(=O)=O)c1` was tested, and the activation factor was 0.9 (inactive).
For `Cc1cccc(NC(=O)C2CCN(S(=O)(=O)c3cccc4cccnc34)CC2)c1`, the activation factor was 2.8 (active).
In the case of `Cc1ccc(C(=O)N/C(=C/c2ccco2)C(=O)NCCc2c[nH]c3ccccc23)cc1C`, the activation factor is reported as 0.5 (inactive).
For `O=C(Nc1ccc2sc3ccccc3c(=O)c2c1)c1ccccc1Cl`, the activation factor was 1.1 (inactive).
For `CCOC(=O)c1c(NC(=O)c2ccc(N3CCOCC3)c([N+](=O)[O-])c2)sc(C)c1C`, the activation factor was 0.9 (inactive).
For `CO/N=C/c1ccc(N2CCN(C(=O)c3cccc(Cl)c3)CC2)c([N+](=O)[O-])c1`, the activation factor was 0.9 (inactive).
With `CN1C2CCC1/C(=C\c1ccccc1Cl)C(=O)/C2=C\c1ccccc1Cl` the activation factor was 1.8 (inactive).
